Mtb BioA inh: BioA (M. tuberculosis) enzyme inhibition; inhibition, % at 9.99 µM; purified M. tuberculosis BioA enzyme, plate reader; 360,000 tested, 0.096% active; in the data active means inhibition above about 40%
Vc quorum ag-1: quorum light induction in luxS cqsA deficient V. cholerae; V. cholerae BH1578 lux reporter, luminescence, 6 h; activation, % at 18.7 µM; 350,000 tested, 0.16% active; AID 588436; in the data active means activation mostly above about 9.7%, no sharp cut-off
Y pestis TopoI: Y. pestis Topo-I inhibition via cleavage products; 360,000 tested, 0.064% active; AID 504884; Y. pestis Topo-I cleavage product accumulation, plate reader; activity, % at 10 µM; in the data active means activity above about 50%, passing the limit was not always enough
TcdB GH inh: TcdB glycohydrolase inhibition. P18177. TcdB glycohydrolase enzymatic assay, plate reader. inhibition, % at 9.99 µM. 350,000 tested, 0.24% active. AID 652162; in the data active means inhibition above about 10%
VHR inh abs: blocks human VHR1 dual specificity phosphatase. inhibition, % at 13.3 µM. P51452. 290,000 tested, 0.52% active. recombinant VHR phosphatase, pNPP absorbance; in the data active means inhibition above about 50%
Target sequence (P51452 whole entry, looked up): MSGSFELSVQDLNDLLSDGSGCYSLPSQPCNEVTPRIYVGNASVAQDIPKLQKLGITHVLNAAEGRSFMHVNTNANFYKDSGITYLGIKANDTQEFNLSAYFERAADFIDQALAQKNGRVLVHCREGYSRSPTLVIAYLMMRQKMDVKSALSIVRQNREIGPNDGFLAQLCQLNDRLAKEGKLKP
Vc quorum ag-2: induces V. cholerae light production without autoinducers; V. cholerae BH1578 lux reporter, luminescence, 6 h; shares compounds with Vc quorum ag-1; activation, % at 50 µM; 620 tested, under 10 active; call rule not given here
A number is an active result; - = inactive; . = no result given. Rows were chosen to be rich in hits. Some 0.73% of all compounds tested hit in one or more screens of this group.

SMILES | Mtb BioA inh | Vc quorum ag-1 | Y pestis TopoI | TcdB GH inh | VHR inh abs | Vc quorum ag-2
Oc1ccccc1-c1csc(-c2ccccc2)n1 | - | - | - | - | - | .
Cc1nc(=O)c(-c2ccccc2)c(C)n1CCCCCC(=O)O | - | 17 | - | . | - | -
CCCCNC(=O)COC(=O)c1ccc(NC(C)=O)cc1 | - | - | - | - | - | .
CCCC(=O)NC1CCCc2c1cnn2-c1ccc(C)c(C)c1 (stereo not drawn) | - | - | - | - | - | -
O=C(Nc1c[nH]c(=O)[nH]c1=O)c1cccc(F)c1 | - | - | - | - | - | .
COc1ccc(-c2cnc3c(c2)C(=O)N([C@@H](C)CO)C[C@@H](C)[C@H](CN(C)C(=O)C2CCC2)O3)cc1 | - | . | . | - | . | .
CCOC(=O)c1c(-c2ccccc2)csc1NC(=O)c1nn(CC)cc1Br | . | - | - | - | - | -
CCCOC(=O)c1ccc(NC(=O)CCC(=O)OCC)cc1 | - | - | - | . | - | -
CNC(=O)C[C@H]1CC[C@@H]2[C@@H](COc3ccc(NC(=O)NCc4ccccc4)cc3C(=O)N2C)O1 | - | . | . | . | . | .
CC1(C(=O)N2CCN(c3ccc([N+](=O)[O-])cc3)CC2)CC1(Cl)Cl (stereo not drawn) | - | - | - | - | - | -
CCOC(=O)CC(=O)Nc1nnc(C(C)C)s1 | - | 17 | - | . | - | -
CCOC(=O)N1CCN(C(=S)NCCOC)CC1 | - | - | - | . | - | -
O=C(O)c1cccc(Nc2ncnc3c2cnn3-c2ccccc2)c1 | - | 17 | - | . | - | -
COc1ccc2c3c(n(C)c2c1)[C@H](CO)N(CC1CC1)CC31CN(C(=O)c2ccc3c(c2)OCO3)C1 | . | . | . | - | . | .
c1cn2cc(CN3CCOCC3)nc2s1 | - | - | - | . | - | -
CCc1sc(N(C(=O)Cc2ccccc2)c2ccc(F)cc2)nc1-c1ccccc1 | - | - | - | . | - | -
CNC(=O)C[C@H]1CC[C@@H]2[C@H](COC[C@H](O)CN2Cc2ccc(C(F)(F)F)cc2)O1 | - | . | . | - | . | .
Cc1ccc(NC(=S)NCCc2c[nH]c3ccccc23)cc1 | - | 17 | - | . | - | -
O=C(O)c1cn[nH]c1-n1cnnn1 | - | - | - | . | - | -
O=C(OC1CCN(c2ncc(C(F)(F)F)cc2Cl)CC1)c1ccc(Cl)cc1 | - | - | - | . | - | -
CCNc1nc(NC(C)(C)C)nc(N2CCCC2)n1 | - | - | - | . | - | .
O=C(N/N=C/c1cccc(OC2CSC2)c1)c1ccccc1O | - | - | - | . | - | .
COc1ccc(C(=O)c2c(C)oc3ccc(O)cc23)cc1 | - | - | - | - | - | .
COc1ccccc1CNC(=O)C[C@H]1CC[C@H]2[C@H](COc3ccc(NC(=O)Nc4ccc(F)c(F)c4)cc3C(=O)N2C)O1 | - | . | . | - | . | .
Cc1cccc(-c2nnc(SCC#N)n2Cc2ccccc2)c1 | - | - | - | . | - | .
SMILES | Mtb BioA inh | Vc quorum ag-1 | Y pestis TopoI | TcdB GH inh | VHR inh abs | Vc quorum ag-2
O=C(N[C@H]1CC[C@H](CCn2cc(-c3ccccn3)nn2)O[C@H]1CO)c1ccncc1 | - | . | . | - | . | .
CCCOc1ccc(C2C(C(=O)c3ccc(C)o3)=C(O)C(=O)N2CCN2CCOCC2)cc1OC (stereo not drawn) | - | 17 | - | . | - | -
CCCCNC(=O)COC(=O)c1ccc(N(C)C)cc1 | . | 170 | - | - | - | -
CC1CC(C)CN(C(=O)Cn2c(-c3nonc3N)nc3ccccc32)C1 (stereo not drawn) | - | - | - | . | - | .
CN1c2ccc(-c3cccc(F)c3)cc2[C@@H]2[C@@H](CCN2C(=O)C2CC2)[C@H]1CO | - | . | . | - | . | .
COc1cc2oc3ccc(C#Cc4ccc(N)cc4)cc3c(=O)c2cc1OC | - | - | - | - | . | .
CCCNC(=O)Nc1ccc2c(c1)C(=O)N(C)[C@H]1CC[C@H](CC(=O)Nc3ccccc3F)O[C@@H]1CO2 | - | . | . | - | . | .
Cc1noc(C)c1S(=O)(=O)Nc1ccc2c(c1)C(=O)N([C@H](C)CO)C[C@H](C)[C@@H](CN(C)Cc1ccc(C(=O)O)cc1)O2 | - | - | - | - | . | -
O=C1COc2ccccc2N1Cc1ccccc1Cl | - | 17 | - | . | - | .
O=C(NCc1ccc2c(c1)OCO2)C1CCCN1C(=O)Nc1cccc(Cl)c1 (stereo not drawn) | - | 5.6 | - | . | - | -
CC(=O)c1cccc(NC(=O)N2CCCC2C(=O)Nc2cccc(C)c2)c1 (stereo not drawn) | - | - | - | . | - | .
C[C@@H]1CN([C@@H](C)CO)C(=O)c2cc(-c3ccncc3)cnc2O[C@H]1CN(C)C(=O)Nc1ccc2c(c1)OCO2 | - | . | . | - | . | .
COC(=O)Cc1c(C)c2ccc(OC(=O)c3ccccc3)cc2oc1=O | - | - | - | . | - | -
Cc1noc(C)c1NC(=O)N(C)C[C@H]1OCCCC[C@H](C)Oc2ccc(NC(=O)Nc3ccc(C(F)(F)F)cc3)cc2C(=O)N([C@H](C)CO)C[C@@H]1C | - | . | . | - | . | .
Cc1ccc(S(=O)(=O)Nc2ccc3c(c2)C(=O)N([C@H](C)CO)C[C@@H](C)[C@@H](CN(C)S(=O)(=O)c2c(C)noc2C)OCCCC[C@H](C)O3)cc1 | - | . | . | - | . | .
CCCCNC(=O)Nc1ccccc1C(=O)NCCC | - | - | - | . | - | .
O=C(C[C@H]1CC[C@H]2[C@@H](COC[C@H](O)CN2C(=O)c2ccncc2)O1)NC1Cc2ccccc2C1 | - | . | . | - | . | .
CCCCCCC(=O)Nc1nc(C)c(-c2csc(Nc3cc(OC)ccc3OC)n2)s1 | - | - | - | - | - | .
Cn1c(CNc2cccc(Cl)c2)nnc1SCC(=O)OC1CCCCC1 | - | 17 | - | . | - | -
CC1Oc2ccccc2N(Cc2ccccc2Cl)C1=O (stereo not drawn) | . | - | - | - | - | .
Cc1ccc2onc(CC(=O)O)c2c1 | . | - | - | . | - | -
COc1ccccc1N1CCN(C(=O)c2cc3c(s2)CCC3)CC1 | . | - | - | . | - | -
O=C(NC1CCCCC1)C(=O)c1c[nH]c2ccccc12 | - | 474 | - | - | - | -
COc1ccccc1OCC(=O)OCC(=O)NCCN1C(=O)CSC1=O | - | - | - | . | - | .
C[C@H]1CN([C@@H](C)CO)C(=O)c2cccc(NC(=O)Nc3cccc4ccccc34)c2O[C@H]1CN(C)S(=O)(=O)c1ccccc1 | - | . | . | - | . | .
SMILES | Mtb BioA inh | Vc quorum ag-1 | Y pestis TopoI | TcdB GH inh | VHR inh abs | Vc quorum ag-2
COc1cc(SC)ccc1C(=O)OCC(=O)NCC(C)C | . | 67 | - | - | - | -
C[C@H](CO)N1C[C@H](C)[C@H](CN(C)C(=O)c2ccncc2)Oc2cc(C3=CCCCC3)ccc2S1(=O)=O | - | . | . | - | . | .
CO[C@@H]1CN(C)C(=O)c2ccc(NC(C)=O)cc2OC[C@H](C)N(Cc2ccccn2)C[C@H]1C | - | . | . | - | . | .
O=C(N/N=C\c1c(O)ccc2ccccc12)c1ccc(O)cc1 | - | - | - | - | - | .
C[C@@H]1CN([C@@H](C)CO)C(=O)c2cccc(NC(=O)Nc3ccc(C(F)(F)F)cc3)c2O[C@@H]1CN(C)C | - | . | . | - | . | .
Cc1cc(C)nc(NS(=O)(=O)c2ccc(N/C=C\C(=O)c3ccc(Cl)cc3)cc2)n1 | - | - | - | . | - | .

Bioassay records from PubChem.
